In all, about 190,000 compounds went through this assay and about 240 (0.13%) were called active. Rule as the data show it: active = inhibition above about 40%. The sample as a whole holds a higher share of actives than the screen did.

The target of this assay is Bcl-2-related protein A1 (Homo sapiens) (UniProt Q16548). Put plainly: Bfl-1/Bim complex disruptors – biochemical, multiplexed, bead-based flow cytometry, primary screen (AID 1008).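 Also: 0% = wells without compound plus tracer and 100% = blocker peptide.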 The conditions noted are these: Bim-Bfl-1 binding inhibition, at 10 µM, active compounds read high. In general terms: In flow cytometry, cells or beads pass a laser one at a time.
Sequence of Bcl-2-related protein A1 (Homo sapiens) (Q16548 whole entry, looked up): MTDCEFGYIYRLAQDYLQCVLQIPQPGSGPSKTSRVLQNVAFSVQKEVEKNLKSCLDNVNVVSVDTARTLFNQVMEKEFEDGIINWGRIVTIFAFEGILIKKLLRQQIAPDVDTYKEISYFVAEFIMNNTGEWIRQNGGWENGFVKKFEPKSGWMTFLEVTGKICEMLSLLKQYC
`Cc1cccc(-n2c(O)c(/C=N/N3CCOCC3)c(=O)[nH]c2=S)c1`: the inhibition is 41% (active).
As for `CCOC(=O)C1(Cc2ccc(Cl)cc2)CCN(C(C)CCn2cccn2)CC1` (stereo not given), the inhibition was 0% (inactive).
Then `O=c1[nH]c(=S)n(C2CC2)c(O)c1/C=N/N1CCOCC1`, with -14% (inactive); and `N#Cc1ccc(Cn2cc(C(=O)c3ccco3)c3ccccc32)cc1`, with -4% (inactive); and `C=CCn1c(O)c(/C=N/N2CCOCC2)c(=O)[nH]c1=S`, with 3% (inactive).

As a reminder, the inhibition is the relative decrease from the control value, in per cent.
